Source: PubChem BioAssay (National Center for Advancing Translational Sciences (NCATS))
DRD3 agonist = D3 dopamine receptor (human) agonism. 0.58% of 410,000 active. P35462. max activation, %. D3R DiscoveRx beta-arrestin cells, luminescence, 90 min; in the data active = max activation above about 30%
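Agonist-mode cell screen: cells plated at 1500/well and incubated overnight at 37 °C, then exposed to library compounds for 90 min at 37 °C. Detection reagent was added for 30–60 min at room temperature, and luminescence was read.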
PTHR1 ag = agonists of human PTHR1 parathyroid hormone receptor; Potency, µM (titrated, usually from 115 µM), most hits filed as activators; AID 743266; 0.075% of 410,000 active; HEK293 GP2 PTHR1 cells, GloSensor cAMP luminescence, 1 h; also: nearly all actives have a fitted effect of over 55% in size
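HEK-293-derived GP2 cells expressing PTHR1 and a GloSensor cAMP reporter, 3,000/well, plated overnight, given luciferin plus IBMX (each 0.5 mM as added) for 1 h at 37 °C, then compound for 1 h at 37 °C. Luminescence was read after 15 min at room temperature.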
D3 antag = antagonists of human D3 dopamine receptor | P35462 | D3R cells, DiscoveRx beta-arrestin luminescence, antagonist mode; hits give low values | max response, negative = inhibition, % | 2.5% of 360,000 active | AID 652054; in the data active = max response below about -50%; inconclusive = no clear call, values can overlap the other calls
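Cells plated overnight at 1500 cells/well, then exposed to library compounds with dopamine controls for 90 minutes at 37 degrees C. DiscoveRx reagent added for 30–60 minutes at room temperature; luminescence read, quantitative HTS format.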
RGS4 inh = blocks human RGS4-accelerated GTP hydrolysis; P49798; Transcreener GDP fluorescence polarization, RGS4-accelerated GTP hydrolysis; Potency, µM (top dose mostly 114 µM), actives largely listed as inhibitors; 0.039% of 390,000 active; AID 504845; also: nearly all actives have a fitted effect of over 75% in size
Target sequence (P49798 whole entry, looked up): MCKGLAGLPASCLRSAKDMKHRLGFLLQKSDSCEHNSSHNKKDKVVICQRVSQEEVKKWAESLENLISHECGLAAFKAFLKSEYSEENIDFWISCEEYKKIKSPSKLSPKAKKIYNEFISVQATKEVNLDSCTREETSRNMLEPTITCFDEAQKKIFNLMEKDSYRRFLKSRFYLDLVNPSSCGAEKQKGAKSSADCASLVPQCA
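MLSMR compounds (23 nl, pin-transferred) preincubated 10 min at room temperature with a 500nM (2x) first reagent, then RGS4 at 900nM (2x) plus Transcreener GDP mix added; fluorescence polarization (620/688 nm) read before and after 90 min at 30 °C.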
BRCA1 expr act = increases BRCA1 expression; MCF7-BRCA1-FFLuc reporter, luminescence, 48 h; response scale: scaled: vehicle 0%, 10 µM genistein 100%; Potency, µM (series often up to 46.1 µM), actives largely listed as activators; 1.1% of 380,000 active; also: nearly all actives have a fitted effect of over 80% in size
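MCF7-BRCA1-FFLuc cells, 2000/well in phenol-red-free MEM, attached 2 h then treated 48 h at 37 C. Luciferase luminescence read 15 min after reagent; normalized to genistein maximum activation (10microM) and DMSO, concentration-response fitted.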
B2AR arrestin = agonists driving beta-arrestin recruitment to human beta2-adrenergic receptor | AID 492947 | beta-arrestin recruitment to beta2AR, cell-based reporter | Potency, µM (titrated, usually from 46.1 µM), most hits filed as activators | 0.02% of 330,000 active; also: nearly all actives have a fitted effect of over 65% in size
Of the large screens only hits and unclear results are named; the others gave an inactive call. In the library only some 3.7% were active in any assay of this set; here they are far more common. Unless noted, calls follow the shape of the dose curve; as a rule, active = well fitted curve in the direction sought with a large enough effect; inconclusive = small, poorly fitted or top-dose-only effect, or another doubt; inactive = no such curve, though single readings can be large; an effect the other way counts as inactive or inconclusive.

CCC1CN(C(=O)Nc2cccc(OC)c2)c2ccccc2O1 (stereo not given)	none (no result: D3 antag, BRCA1 expr act, B2AR arrestin)
COc1ccc(C2CC2/C(=N/O)c2ccccn2)cc1 (stereo not given)	none
O=C(NCCc1ccc(Cl)cc1)C1CCC(CNc2nc(=S)[nH]c3ccccc23)CC1 (stereo not given)	none
CCCCC(=O)NC(c1ccc([N+](=O)[O-])cc1)c1c(O)ccc2ccccc12 (stereo not given)	D3 antag -52
COc1cc(OC)c(NC(=O)CCc2c(C)nc3ncnn3c2C)cc1Cl	none (no result: D3 antag, B2AR arrestin)
N/C(=N\OC(=O)COc1ccc(Cl)cc1Br)c1ccncc1	BRCA1 expr act 2.5µM
CC1CCN(C(=S)NCCc2ccccc2)CC1	BRCA1 expr act 7.1µM
Cc1ccc(C2(C)NC(=O)N(CC(=O)Nc3ccc4c(c3)CCC4)C2=O)cc1 (stereo not given)	none
COc1cc(OC)cc(C(=O)Nc2nc3ccc(S(C)(=O)=O)cc3s2)c1	BRCA1 expr act 5.6µM
C#CCOCCOCCOCCNc1nc(N2CCN(C(=O)Cn3cc(CCCN=C(N)N)nn3)CC2)nc(N2CCN(C(=O)[C@H]([C@@H](C)CC)n3cc(CCCCN)nn3)CC2)n1	none
Cc1noc(NS(=O)(=O)c2ccc(NC(=O)CSc3n[nH]c(-c4ccccc4)n3)cc2)c1C	D3 antag inconclusive
O=C(Nc1ccc2ncccc2c1)c1cccc(Br)c1	BRCA1 expr act 2.24µM
O=C(c1ccccc1)N1CCN(CC2CC=CCC2)CC1 (stereo not given)	D3 antag -60.2
O=c1[nH]c(SCc2ccc(Cl)cc2)nc2ccsc12	BRCA1 expr act 4.47µM
CCN1C(=O)[C@H]2[C@@H](c3ccc(-c4ccc(OC)cc4)c(OC)c3)N[C@@](C)(C(=O)OC)[C@H]2C1=O	none
CCCCCCSc1ccc(-c2nc3ccccn3c2NCCCC)cc1	DRD3 agonist 82
CC(C)NC(=O)c1cc(-c2ccc(Br)cc2)on1	BRCA1 expr act inconclusive
CCCCC1=CC2=C(c3ccco3)C(=O)C(C)(OC(=O)c3ccc(OC)cc3)C(=O)C2=CN1CCCOC(C)C (stereo not given)	D3 antag -83, RGS4 inh inconclusive
CSc1cccc(NC(=O)Nc2ccccc2OCc2cc(=O)n3cc(C)ccc3n2)c1	none (no result: D3 antag, BRCA1 expr act, B2AR arrestin)
O=C(CSc1cn(Cc2ccccc2)c2ccccc12)Nc1nccs1	BRCA1 expr act 11µM
CC1=C(SCc2ccccc2)C(=O)c2ccccc2C1=O	D3 antag -89 (no result: B2AR arrestin)
Cc1c(C(N)=O)sc2ncn(CC(=O)NCCc3ccccc3)c(=O)c12	none
O=C(CSc1nc(O)c(-c2ccccc2)c(=O)[nH]1)N1CCOCC1	none
CN1CCN(CCOc2ccc(-c3ccccc3)cc2)CC1	BRCA1 expr act 7.9µM
Cc1cn([C@H]2C[C@H](O)[C@@H](/C=C/C(=O)NCCc3ccc4ccccc4c3)O2)c(=O)[nH]c1=O	none (no result: RGS4 inh, B2AR arrestin)
COCCNC(=O)c1cc(-c2cccc(OC)c2)on1	BRCA1 expr act inconclusive
O=C(OCC(=O)N1CCCC1=O)c1ncc(Cl)c(Cl)c1Cl	none
CCCn1cc(S(=O)(=O)c2ccc(OC)cc2)c(=O)c2cc(F)c(N3CCCC(C)C3)cc21 (stereo not given)	none (no result: D3 antag, BRCA1 expr act, B2AR arrestin)
CCCS(=O)(=O)NC(=O)C1(C)CCN(C(=O)c2cccs2)C1 (stereo not given)	none (no result: RGS4 inh, B2AR arrestin)
O=C(O)c1ccc(CSc2nc3ccccc3o2)cc1	none
COc1cccc(Nc2nc3ccc(OC)cc3s2)c1	BRCA1 expr act 4.5µM
COc1cc(/C=C/C(=O)O[C@H]2CC[C@]34C[C@]35CC[C@]3(C)[C@@H]([C@H](C)CCC=C(C)C)CC[C@@]3(C)[C@@H]5CC[C@H]4C2(C)C)ccc1O	none (no result: PTHR1 ag, D3 antag, RGS4 inh, BRCA1 expr act, B2AR arrestin)
CCn1c(=O)c([N+](=O)[O-])c(NCCN(C)C)c2ccccc21	D3 antag -59
O=C(COC(=O)C1(c2ccccc2F)CCCC1)NC1CCS(=O)(=O)C1 (stereo not given)	D3 antag -61.8
CC(=O)Nc1cccc(-c2ccnc3c2CC(C)(C(=O)Nc2ccccc2)O3)c1 (stereo not given)	none (no result: RGS4 inh, B2AR arrestin)
CSc1ccc(CN2CCC(Cc3ccccc3)CC2)cc1	D3 antag -55.9
CC(=O)N(/N=C/c1ccc([N+](=O)[O-])o1)c1nc2ccccc2c(=O)n1-c1ccccc1	D3 antag -54
Cc1cc(C)n(-c2nc(Nc3ccccc3C)nc(-n3nc(C)cc3C)n2)n1	none (no result: DRD3 agonist, PTHR1 ag, D3 antag, RGS4 inh, BRCA1 expr act)
CC(C)NCCOc1cccc(Br)c1	D3 antag -75
COc1ccc(OCC(O)CNCc2ccco2)cc1 (stereo not given)	none
O=C(/C=C/c1ccccc1)CC(=O)c1ccccc1O	none
Cc1ccc(CNc2ccc3c(c2)ncn3C(C)C)cc1	BRCA1 expr act 5µM
